Measured values published in PubChem BioAssay AID1159580 (chemical genetic matrix, 2015).
Hit rate of the full screen: of about 5,500 compounds, about 2,000 (36%) were called active. Roughly 18% stayed inconclusive and do not appear here. No stated cut-off is given here; in the data, active means normalized growth mostly below about 0.91 (no sharp cut-off); inconclusive means no clear call, values can overlap the other calls; inactive means mostly above about 0.92. The list shows a part of the results.

Assay: chemical genetic growth profiling, strain panel (AID 1159580);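 further: tested at 20 µM; growth read once vehicle control cultures reached saturation at 30 °C; 1 = growth at the plate median or of vehicle wells; lower values mean less growth of the strain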
Conditions: S. cerevisiae deletion strains, growth OD

Measured: normalized growth

CC(=O)Oc1c(C)cccc1C(=O)O
inactive: locus YAL013W, strain DEP1, active compounds read low 1.01 | locus YAL021C, strain ccr4, active compounds read low 0.989 | locus YAL026C, strain drs2, active compounds read low 1.01 | locus YAL030W, strain snc1, active compounds read low 0.992 | locus YBL061C, strain skt5, active compounds read low 1.01 | locus YBR009C, strain hhf1, active compounds read low 1.01 | locus YBR021W, strain FUR4, active compounds read low 0.989 | locus YBR023C, strain chs3, active compounds read low 1 | locus YBR171W, strain sec66, active compounds read low 1.02 | locus YBR229C, strain ROT2, active compounds read low 0.988 | locus YBR231C, strain swc5, active compounds read low 1.02 | locus YBR279W, strain paf1, active compounds read low 1.01 | locus YCL011C, strain gbp2, active compounds read low 1.01 | locus YCL016C, strain dcc1, active compounds read low 0.998 | locus YCL029C, strain bik1, active compounds read low 1.01 | locus YCL061C, strain MRC1, active compounds read low 1.01 | locus YCL069W, strain vba3, active compounds read low 1.01 | locus YCR088W, strain abp1, active compounds read low 1.02 | locus YDL005C, strain med2, active compounds read low 1.02 | locus YDL035C, strain GPR1, active compounds read low 1.01 | locus YDL040C, strain nat1, active compounds read low 1 | locus YDL074C, strain BRE1, active compounds read low 1 | locus YDL101C, strain DUN1, active compounds read low 1.01 | locus YDL134C, strain PPH21, active compounds read low 1.01 | locus YDL185W, strain tfp1, active compounds read low 0.999 | locus YDL192W, strain arf1, active compounds read low 1.02 | locus YDR001C, strain nth1, active compounds read low 1.01 | locus YDR069C, strain doa4, active compounds read low 1.01 | locus YDR101C, strain arx1, active compounds read low 1.02 | locus YDR137W, strain rgp1, active compounds read low 0.985 | locus YDR150W, strain NUM1, active compounds read low 1.01 | locus YDR159W, strain sac3, active compounds read low 0.981 | locus YDR162C, strain NBP2, active compounds read low 1 | locus YDR195W, strain ref2 0.994 | locus YDR297W, strain sur2, active compounds read low 0.987 | locus YDR318W, strain mcm21, active compounds read low 1.02 | locus YDR334W, strain swr1, active compounds read low 1.01 | locus YDR335W, strain msn5, active compounds read low 0.989 | locus YDR388W, active compounds read low 1.01 | locus YDR392W, strain spt3, active compounds read low 0.957 | locus YDR502C, strain sam2, active compounds read low 1.02 | locus YEL003W, strain gim4, active compounds read low 1.03 | locus YEL037C, strain rad23, active compounds read low 1.02 | locus YEL061C, strain CIN8 (second series), active compounds read low 1.01 | locus YEL061C, strain CIN8, active compounds read low 0.995 | locus YER015W, strain faa2, active compounds read low 1.01 | locus YER016W, strain bim1, active compounds read low 0.984 | locus YER110C, active compounds read low 1.02 | locus YER111C, strain swi4, active compounds read low 1.02 | locus YER155C, strain BEM2 (second series), active compounds read low 1.01 | locus YER155C, strain BEM2, active compounds read low 1.01 | locus YER167W, strain BCK2, active compounds read low 1.01 | locus YFR010W, strain ubp6, active compounds read low 1.02 | locus YGL078C, strain dbp3, active compounds read low 1.01 | locus YGL086W, strain mad1, active compounds read low 1.01 | locus YGL167C, strain pmr1, active compounds read low 1.01 | locus YGL173C, strain kem1, active compounds read low 1.02 | locus YGL227W, strain vid30, active compounds read low 1.01 | locus YGL240W, strain doc1, active compounds read low 0.971 | locus YGL248W, strain PDE1, active compounds read low 1.01 | locus YGL253W, strain hxk2, active compounds read low 1.01 | locus YGR078C, strain PAC10, active compounds read low 1 | locus YGR135W, strain pre9, active compounds read low 1 | locus YGR229C, strain SMI1, active compounds read low 1.02 | locus YGR252W, strain gcn5, active compounds read low 1 | locus YHR013C, strain ard1, active compounds read low 1.01 | locus YHR027C, strain rpn1, active compounds read low 0.991 | locus YHR030C, strain SLT2, active compounds read low 1.01 | locus YHR079C, strain IRE1 (second series), active compounds read low 1 | locus YHR094C, strain hxt1, active compounds read low 1.01 | locus YHR129C, strain ARP1, active compounds read low 1.01 | locus YHR142W, strain chs7, active compounds read low 1.02 | locus YHR200W, strain rpn10, active compounds read low 1.02 | locus YIL066C, strain RNR3, active compounds read low 1.01 | locus YIL073C, strain SPO22, active compounds read low 1.05 | locus YIL125W, strain kgd1, active compounds read low 1.01 | locus YIR030C, strain dcg1, active compounds read low 1.01 | locus YJL092W, strain hpr5, active compounds read low 1.01 | locus YJL095W, strain BCK1 (second series), active compounds read low 0.977 | locus YJL095W, strain BCK1, active compounds read low 1.01 | locus YJL115W, strain asf1, active compounds read low 1.02 | locus YJL129C, strain trk1, active compounds read low 1.04 | locus YJL134W, strain LCB3, active compounds read low 1.01 | locus YJL154C, strain vps35, active compounds read low 1 | locus YJL164C, strain tpk1, active compounds read low 0.997 | locus YJL166W, strain qcr8, active compounds read low 1 | locus YJL168C, strain set2, active compounds read low 1.01 | locus YJL187C, strain SWE1 (second series), active compounds read low 1.01 | locus YJL187C, strain SWE1, active compounds read low 0.983
